# Test results published in PubChem BioAssay AID1159580 (chemical genetic matrix, 2015).
# Values joined by “and” are separate entries in the source; they are usually repeats but may differ in a detail not shown here. Identical values can stand only once. Among all 5,500 compounds or so, about 2,000 (36%) were called active. Inconclusive results (about 18%) are left out. This is one part of the list. Values without a mark were called inactive. Cut-off read from the data, not from the text of the source: active = normalized growth mostly below about 0.91 (no sharp cut-off); inconclusive = no clear call, values can overlap the other calls; inactive = mostly above about 0.92.
# Test: chemical genetic growth profiling, strain panel (AID 1159580);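 note: tested at 20 µM; growth read once vehicle control cultures reached saturation at 30 °C; 1 = growth at the plate median or of vehicle wells; lower values mean less growth of the strain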
# Conditions: growth OD
# [1] = S. cerevisiae deletion strains, locus YAL013W, strain DEP1, stronger effect = lower value
# [2] = S. cerevisiae deletion strains, locus YAL040C, strain CLN3, stronger effect = lower value
# [3] = S. cerevisiae deletion strains, locus YCL061C, strain MRC1 (second series), stronger effect = lower value
# [4] = S. cerevisiae deletion strains, locus YDR150W, strain NUM1, stronger effect = lower value
# [5] = S. cerevisiae deletion strains, locus YER002W, strain NOP16, stronger effect = lower value
# [6] = S. cerevisiae deletion strains, locus YMR307W, strain GAS1, stronger effect = lower value
# [7] = S. cerevisiae deletion strains, locus YNL128W, strain TEP1, stronger effect = lower value
# [8] = S. cerevisiae deletion strains, locus YNL153C, strain GIM3, stronger effect = lower value
# [9] = S. cerevisiae deletion strains, locus YNL175C, strain NOP13, stronger effect = lower value
# [10] = S. cerevisiae deletion strains, locus YNL197C, strain WHI3, stronger effect = lower value
# [11] = S. cerevisiae deletion strains, locus YNL224C, strain SQS1, stronger effect = lower value
# [12] = S. cerevisiae deletion strains, locus YOR083W, strain WHI5 (second series), stronger effect = lower value
# [13] = S. cerevisiae deletion strains, locus YPL055C, strain LGE1, stronger effect = lower value
# [14] = S. cerevisiae deletion strains, locus YJR075W, strain HOC1, stronger effect = lower value
# [15] = S. cerevisiae deletion strains, locus YPL241C, strain CIN2, stronger effect = lower value
smiles,measurement,setting,value
CCN1C(=O)C=CC1=O,normalized growth,[1],1.04
same,normalized growth,[2],1
same,normalized growth,[3],1.01
same,normalized growth,[4],1.01
same,normalized growth,"S. cerevisiae deletion strains, locus YDR363W, strain ESC2, stronger effect = lower value",0.992
same,normalized growth,[5],1
same,normalized growth,[6],1.02
same,normalized growth,[7],1.03
same,normalized growth,[8],1.02
same,normalized growth,[9],1.01
same,normalized growth,[10],1.01
same,normalized growth,[11],1
same,normalized growth,[12],1.07
same,normalized growth,[13],1.09
CC12C(=O)OC(=O)C1(C)C1CCC2O1 (configuration not stated),normalized growth,[2],0.905
same,normalized growth,[3],0.975
same,normalized growth,[5],0.925
same,normalized growth,[14],1.04
same,normalized growth,[7],0.954
same,normalized growth,[9],0.887 (active)
same,normalized growth,[10],0.879 (active)
same,normalized growth,[11],0.911 (active)
same,normalized growth,[12],0.85 (active)
same,normalized growth,[13],1.05
same,normalized growth,[15],0.967
C[C@@]12C(=O)OC(=O)[C@]1(C)C1CCC2O1,normalized growth,[1],0.966
same,normalized growth,"S. cerevisiae deletion strains, locus YBR021W, strain FUR4, stronger effect = lower value",0.808 (active)
same,normalized growth,"S. cerevisiae deletion strains, locus YBR229C, strain ROT2, stronger effect = lower value",0.913 (active)
same,normalized growth,"S. cerevisiae deletion strains, locus YCL029C, strain bik1, stronger effect = lower value",0.685 (active)
same,normalized growth,"S. cerevisiae deletion strains, locus YDL035C, strain GPR1, stronger effect = lower value",0.919
same,normalized growth,"S. cerevisiae deletion strains, locus YDL074C, strain BRE1, stronger effect = lower value",0.662 (active)
same,normalized growth,"S. cerevisiae deletion strains, locus YDL101C, strain DUN1, stronger effect = lower value",0.971
same,normalized growth,"S. cerevisiae deletion strains, locus YDL134C, strain PPH21, stronger effect = lower value",0.939
same,normalized growth,"S. cerevisiae deletion strains, locus YDL185W, strain tfp1, stronger effect = lower value",0.106 (active)
same,normalized growth,"S. cerevisiae deletion strains, locus YDL192W, strain arf1, stronger effect = lower value",0.87 (active)
same,normalized growth,"S. cerevisiae deletion strains, locus YDR101C, strain arx1, stronger effect = lower value",0.715 (active)
same,normalized growth,[4],0.926
same,normalized growth,"S. cerevisiae deletion strains, locus YDR162C, strain NBP2, stronger effect = lower value",0.824 (active)
same,normalized growth,"S. cerevisiae deletion strains, locus YDR318W, strain mcm21, stronger effect = lower value",0.681 (active)
same,normalized growth,"S. cerevisiae deletion strains, locus YDR388W, stronger effect = lower value",0.85 (active)
same,normalized growth,"S. cerevisiae deletion strains, locus YDR502C, strain sam2, stronger effect = lower value",0.826 (active)
same,normalized growth,"S. cerevisiae deletion strains, locus YEL061C, strain CIN8, stronger effect = lower value",0.91 (active)
same,normalized growth,"S. cerevisiae deletion strains, locus YER110C, stronger effect = lower value",0.902
same,normalized growth,"S. cerevisiae deletion strains, locus YER155C, strain BEM2, stronger effect = lower value",0.887 (active)
same,normalized growth,"S. cerevisiae deletion strains, locus YER167W, strain BCK2, stronger effect = lower value",0.895 (active)
same,normalized growth,"S. cerevisiae deletion strains, locus YGL078C, strain dbp3, stronger effect = lower value",0.15 (active)
same,normalized growth,"S. cerevisiae deletion strains, locus YGL086W, strain mad1, stronger effect = lower value",0.911 (active)
same,normalized growth,"S. cerevisiae deletion strains, locus YGL248W, strain PDE1, stronger effect = lower value",0.932
same,normalized growth,"S. cerevisiae deletion strains, locus YGR078C, strain PAC10, stronger effect = lower value",0.869
same,normalized growth,"S. cerevisiae deletion strains, locus YGR135W, strain pre9, stronger effect = lower value",0.785 (active)
same,normalized growth,"S. cerevisiae deletion strains, locus YGR229C, strain SMI1, stronger effect = lower value",1.02
same,normalized growth,"S. cerevisiae deletion strains, locus YGR252W, strain gcn5, stronger effect = lower value",0.848
same,normalized growth,"S. cerevisiae deletion strains, locus YHR030C, strain SLT2, stronger effect = lower value",0.0503 (active) and 0.0957 (active)
same,normalized growth,"S. cerevisiae deletion strains, locus YHR079C, strain IRE1 (second series), stronger effect = lower value",0.782 (active)
same,normalized growth,"S. cerevisiae deletion strains, locus YHR079C, strain IRE1, stronger effect = lower value",0.173 (active)
same,normalized growth,"S. cerevisiae deletion strains, locus YHR094C, strain hxt1, stronger effect = lower value",0.861 (active)
same,normalized growth,"S. cerevisiae deletion strains, locus YHR129C, strain ARP1, stronger effect = lower value",0.877 (active)
same,normalized growth,"S. cerevisiae deletion strains, locus YHR200W, strain rpn10, stronger effect = lower value",0.82 (active)
same,normalized growth,"S. cerevisiae deletion strains, locus YIL066C, strain RNR3, stronger effect = lower value",0.924
same,normalized growth,"S. cerevisiae deletion strains, locus YIL073C, strain SPO22, stronger effect = lower value",0.968
same,normalized growth,"S. cerevisiae deletion strains, locus YIL125W, strain kgd1, stronger effect = lower value",0.23 (active)
same,normalized growth,"S. cerevisiae deletion strains, locus YIR030C, strain dcg1, stronger effect = lower value",0.869 (active)
same,normalized growth,"S. cerevisiae deletion strains, locus YJL095W, strain BCK1, stronger effect = lower value",0.0568 (active) and 0.105 (active)
same,normalized growth,"S. cerevisiae deletion strains, locus YJL134W, strain LCB3, stronger effect = lower value",0.929
same,normalized growth,"S. cerevisiae deletion strains, locus YJL168C, strain set2, stronger effect = lower value",0.798 (active)
same,normalized growth,"S. cerevisiae deletion strains, locus YJL187C, strain SWE1 (second series), stronger effect = lower value",0.895
same,normalized growth,"S. cerevisiae deletion strains, locus YJR043C, strain POL32, stronger effect = lower value",0.862
same,normalized growth,"S. cerevisiae deletion strains, locus YJR066W, strain TOR1, stronger effect = lower value",0.049 (active)
same,normalized growth,[14],0.964
same,normalized growth,"S. cerevisiae deletion strains, locus YKL009W, strain mrt4, stronger effect = lower value",0.169 (active)
same,normalized growth,"S. cerevisiae deletion strains, locus YKL068W, stronger effect = lower value",0.288 (active)
same,normalized growth,"S. cerevisiae deletion strains, locus YKL085W, strain MDH1 (second series), stronger effect = lower value",0.17 (active)
same,normalized growth,"S. cerevisiae deletion strains, locus YKL085W, strain MDH1, stronger effect = lower value",0.17 (active)
same,normalized growth,"S. cerevisiae deletion strains, locus YKL190W, strain CNB1, stronger effect = lower value",0.94
same,normalized growth,"S. cerevisiae deletion strains, locus YKR001C, strain vps1, stronger effect = lower value",0.658 (active)
same,normalized growth,"S. cerevisiae deletion strains, locus YLR039C, strain RIC1, stronger effect = lower value",0.918
same,normalized growth,"S. cerevisiae deletion strains, locus YLR058C, strain SHM2, stronger effect = lower value",0.931
same,normalized growth,"S. cerevisiae deletion strains, locus YLR102C, strain apc9, stronger effect = lower value",0.833 (active)
same,normalized growth,"S. cerevisiae deletion strains, locus YLR113W, strain HOG1, stronger effect = lower value",0.182 (active)
same,normalized growth,"S. cerevisiae deletion strains, locus YLR262C, strain YPT6, stronger effect = lower value",1
same,normalized growth,"S. cerevisiae deletion strains, locus YLR268W, strain sec22, stronger effect = lower value",0.78 (active)
same,normalized growth,"S. cerevisiae deletion strains, locus YLR330W, strain CHS5, stronger effect = lower value",0.923
same,normalized growth,"S. cerevisiae deletion strains, locus YLR342W, strain FKS1 (second series), stronger effect = lower value",1.11
same,normalized growth,"S. cerevisiae deletion strains, locus YLR371W, strain rom2, stronger effect = lower value",0.879 (active)
same,normalized growth,"S. cerevisiae deletion strains, locus YLR418C, strain cdc73, stronger effect = lower value",0.949
same,normalized growth,"S. cerevisiae deletion strains, locus YML016C, strain PPZ1, stronger effect = lower value",0.91 (active)
same,normalized growth,"S. cerevisiae deletion strains, locus YML032C, strain rad52, stronger effect = lower value",0.69 (active)
same,normalized growth,"S. cerevisiae deletion strains, locus YML124C, strain tub3, stronger effect = lower value",0.853 (active)
same,normalized growth,"S. cerevisiae deletion strains, locus YMR078C, strain ctf18, stronger effect = lower value",0.753 (active)
same,normalized growth,"S. cerevisiae deletion strains, locus YMR223W, strain ubp8, stronger effect = lower value",0.8 (active)
same,normalized growth,"S. cerevisiae deletion strains, locus YMR263W, strain SAP30, stronger effect = lower value",0.877 (active)
same,normalized growth,[6],1.13
same,normalized growth,"S. cerevisiae deletion strains, locus YNL067W, strain RPL9B, stronger effect = lower value",0.841 (active)
same,normalized growth,[7],0.944
same,normalized growth,[8],0.671 (active)
same,normalized growth,"S. cerevisiae deletion strains, locus YNL183C, strain NPR1, stronger effect = lower value",0.0569 (active)
same,normalized growth,"S. cerevisiae deletion strains, locus YNL233W, strain BNI4, stronger effect = lower value",0.923
same,normalized growth,"S. cerevisiae deletion strains, locus YNL250W, strain rad50, stronger effect = lower value",0.144 (active)
same,normalized growth,"S. cerevisiae deletion strains, locus YNL271C, strain bni1, stronger effect = lower value",0.521 (active)
same,normalized growth,"S. cerevisiae deletion strains, locus YNL298W, strain CLA4, stronger effect = lower value",0.162 (active)
same,normalized growth,"S. cerevisiae deletion strains, locus YNL307C, strain MCK1, stronger effect = lower value",0.922
same,normalized growth,"S. cerevisiae deletion strains, locus YNL322C, strain KRE1, stronger effect = lower value",0.923 (active)
same,normalized growth,"S. cerevisiae deletion strains, locus YNR052C, strain pop2, stronger effect = lower value",0.791 (active)
same,normalized growth,"S. cerevisiae deletion strains, locus YOL006C, strain TOP1, stronger effect = lower value",0.835
same,normalized growth,"S. cerevisiae deletion strains, locus YOL012C, strain htz1",0.4
same,normalized growth,"S. cerevisiae deletion strains, locus YOL147C, strain pex11, stronger effect = lower value",0.825 (active)
same,normalized growth,"S. cerevisiae deletion strains, locus YOR061W, strain CKA2, stronger effect = lower value",0.905
same,normalized growth,"S. cerevisiae deletion strains, locus YOR069W, strain VPS5, stronger effect = lower value",0.917 (active)
same,normalized growth,"S. cerevisiae deletion strains, locus YOR136W, strain idh2, stronger effect = lower value",0.906 (active)
same,normalized growth,"S. cerevisiae deletion strains, locus YOR144C, strain elg1, stronger effect = lower value",0.703 (active)
same,normalized growth,"S. cerevisiae deletion strains, locus YOR184W, strain ser1, stronger effect = lower value",0.939
same,normalized growth,"S. cerevisiae deletion strains, locus YOR231W, strain MKK1, stronger effect = lower value",0.147 (active)
same,normalized growth,"S. cerevisiae deletion strains, locus YOR316C, strain cot1, stronger effect = lower value",0.854 (active)
same,normalized growth,[13],0.601 (active)
same,normalized growth,[15],0.932
same,normalized growth,"S. cerevisiae deletion strains, locus YPL256C, strain CLN2, stronger effect = lower value",0.167 (active)
same,normalized growth,"S. cerevisiae deletion strains, locus YPR119W, strain clb2, stronger effect = lower value",0.861 (active)
same,normalized growth,"S. cerevisiae deletion strains, locus YPR141C, strain kar3, stronger effect = lower value",0.113 (active)
same,normalized growth,"S. cerevisiae deletion strains, locus YPR163C, strain tif3, stronger effect = lower value",0.585 (active)
same,normalized growth,"S. cerevisiae deletion strains, locus YPR167C, strain met16, stronger effect = lower value",0.786 (active)
same,normalized growth,"S. cerevisiae deletion strains, strain wtn01, stronger effect = lower value",0.834 (active)
same,normalized growth,"S. cerevisiae strains, strain wild type, stronger effect = lower value",0.94
